Results filed as inconclusive are left out. Values without a mark were called inactive. The call rests on the fitted dose curve; in most records, active means well fitted inhibition curve with a large enough effect in the repeat runs; inconclusive means weak or mixed curves; inactive means flat fitted curve, though single readings scatter.
On the % scale 0 is the no-effect control and ±100 the full control effect.

Voltage-gated inwardly rectifying potassium channel KCNH2 (Homo sapiens), sequence (Q12809 whole entry, looked up): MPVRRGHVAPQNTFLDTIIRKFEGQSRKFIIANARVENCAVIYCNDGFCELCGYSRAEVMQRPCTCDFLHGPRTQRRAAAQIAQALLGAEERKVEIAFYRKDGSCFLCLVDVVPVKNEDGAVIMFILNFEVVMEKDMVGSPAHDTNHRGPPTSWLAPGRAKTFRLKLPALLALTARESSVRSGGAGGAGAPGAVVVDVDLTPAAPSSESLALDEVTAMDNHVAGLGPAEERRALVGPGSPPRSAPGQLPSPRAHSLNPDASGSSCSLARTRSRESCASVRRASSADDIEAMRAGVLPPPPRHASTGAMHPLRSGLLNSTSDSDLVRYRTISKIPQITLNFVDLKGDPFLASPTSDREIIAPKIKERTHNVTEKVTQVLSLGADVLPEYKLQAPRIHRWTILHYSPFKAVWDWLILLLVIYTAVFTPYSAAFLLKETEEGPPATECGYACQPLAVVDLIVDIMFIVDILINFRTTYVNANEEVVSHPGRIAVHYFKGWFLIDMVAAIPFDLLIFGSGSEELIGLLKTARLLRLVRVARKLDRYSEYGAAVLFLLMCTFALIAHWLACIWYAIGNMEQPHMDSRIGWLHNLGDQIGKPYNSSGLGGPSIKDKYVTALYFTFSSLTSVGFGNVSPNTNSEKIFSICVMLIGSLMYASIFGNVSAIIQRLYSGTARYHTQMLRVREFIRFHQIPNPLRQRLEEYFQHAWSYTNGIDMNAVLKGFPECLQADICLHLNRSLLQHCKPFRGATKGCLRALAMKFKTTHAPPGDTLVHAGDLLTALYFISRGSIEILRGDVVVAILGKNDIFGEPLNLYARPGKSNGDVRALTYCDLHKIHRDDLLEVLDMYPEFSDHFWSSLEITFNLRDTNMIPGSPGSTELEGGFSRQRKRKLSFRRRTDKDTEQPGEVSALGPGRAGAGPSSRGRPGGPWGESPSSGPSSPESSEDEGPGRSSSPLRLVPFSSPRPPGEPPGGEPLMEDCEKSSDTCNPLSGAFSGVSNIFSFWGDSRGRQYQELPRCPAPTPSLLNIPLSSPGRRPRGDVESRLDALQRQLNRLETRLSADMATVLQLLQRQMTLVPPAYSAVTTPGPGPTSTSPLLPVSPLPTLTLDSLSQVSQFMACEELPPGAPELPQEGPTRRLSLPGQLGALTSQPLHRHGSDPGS

The target in the experiment is Voltage-gated inwardly rectifying potassium channel KCNH2 (Homo sapiens) (UniProt Q12809). The experiment is described as follows: Human Ether-a-go-go-Related Gene (hERG) channel small molecule antagonists: fluorescence cell-based qHTS assay (AID 1671200). Further: nearly all actives have a fitted effect of over 50% in size. The following applies: hERG-U2OS cells, FluxOR thallium flux fluorescence; series mostly up to 76.8 µM; activity change, negative = inhibition: at the top concentration. The text has this:
National Center for Advancing Translational Sciences [NCATS]
U.S. Environmental Protection Agency [EPA]
National Institutes of Environmental Health Sciences [NIEHS]
National Toxicology Program [NTP]
U.S. Food and Drug Administration [FDA]
Mutations in the hERG channel cause Long QT (LQT) syndrome. LQT syndrome is a cardiac disorder which can cause ventricle arrhythmia and sudden death. Additionally, compounds which block the hERG channel can cause acquired LQT syndrome. Several FDA approved drugs have been removed from the market due to their hERG blocking activity. A cell-based hERG channel inhibition assay can be used to screen chemical compounds that inhibit hERG channel. This assay measures hERG channel activity using thallium ions as surrogate ions to measure potassium into the cells.
Tox21 Assay Protocol Summary:
hERG-U2OS cells were resuspended in culture medium and dispensed into 1536-well, black wall/clear-bottom plates at 1000cells/well/3uL using a Multidrop Combi dispenser (Thermo Fisher, Waltham, MA). After plates were incubated at 37 C overnight, 3 uL of Loading Buffer provided by FluxOR II Potassium Ion Channel Assay kit (Thermo, Carlsbad, CA) was added to each well. The assay plates were then incubated at room temperature in the dark for 1h. […] After the assay plates were incubated at room temperature for 10 min, 1 uL of Stimulus Buffer provided by FluxOR II Potassium Ion Channel Assay kit was added into each well and fluorescence intensity (480nm excitation/540nm emission) was continuously measured for 2 min at 1 second intervals using a Functional Drug Screening System (FDSS) 7000EX kinetic plate reader (Hamamatsu, Japan).
In general terms: hERG is a cardiac potassium channel; its block is linked to QT prolongation.
For `BrCCCCCBr`, the “activity change, negative = inhibition” value was -1.68%.
In the case of `CC(C)c1ccc2cc(C(C)C)ccc2c1`, the “activity change, negative = inhibition” value was -13.6%.
Then `CC(C)N(c1ccccc1)C(C)C`, with 1.23%; and `NS(=O)(=O)c1cc2c(cc1Cl)CN(C1CCCCC1)C2=O`, with 3.39% [at 35.3 µM]; and `O=C(NCCc1c[nH]c2ccccc12)c1cccnc1`, with 3.56% [at 35.3 µM].
Then `CCOC(=O)CC(=O)c1ccccc1`, with 2.08%; and `Cc1c(I)c(=O)n(-c2ccccc2)n1C`, with -3.25% [at 35.3 µM]; and `CNC(=O)[C@H]1O[C@@H](n2cnc3c(NCc4cc(Cl)ccc4OCc4cc(C)no4)ncnc32)[C@H](O)[C@@H]1N`, with -0.353%.
As to `Oc1ccccc1-c1nnco1`, the “activity change, negative = inhibition” value was 3.12% [at 35.3 µM].
Then `COCCOCCOCCOCCOCCO`, with 0.184%; and `CCOC(=O)c1ccc(OC(=O)CCCCCN=C(N)N)cc1`, with 7.23% [at 35.3 µM]; and `CC(C)C[C@H](NC(=O)CNC(=O)[C@H](Cc1ccc(O)cc1)NC(=O)[C@H](CO)NC(=O)[C@H](Cc1c[nH]c2ccccc12)NC(=O)[C@H](Cc1cnc[nH]1)NC(=O)[C@@H]1CCC(=O)N1)C(=O)N[C@@H](CCCN=C(N)N)C(=O)N1CCC[C@H]1C(=O)NCC(N)=O` (stereo in doubt), with -0.952% [at 35.3 µM].
Then `COc1ccc2nc(SCc3ncc(C)c(OC)c3C)[nH]c2c1`, with -3.74% [at 35.3 µM].
Consider `Cc1cccc(C)c1OCC(C)N` (stereo not given), for which the “activity change, negative = inhibition” value was -1.58% [at 35.3 µM].
In the case of `CCn1ccc(NS(=O)(=O)c2ccc(N)cc2)nc1=O`, the “activity change, negative = inhibition” value is 1.35% [at 35.3 µM].
For `COc1cc(C(=S)N2CCOCC2)cc(OC)c1OC`, the “activity change, negative = inhibition” value is 3.28% [at 35.3 µM].
Then `Cc1cc(NC(=O)C2=C(O)c3ccccc3S(=O)(=O)N2C)no1`, with -2.56% [at 35.3 µM]; and `Nc1cccc(O)c1`, with 1.9%; and `Cc1cccc2nccnc12`, with 7.15%.
Then `CCCCCCCCOS(=O)(=O)O`, with 7.18%; and `CCCCC(CC)COCCO` (stereo not given), with 10.2%.
For `C#CC(C)N(C)C(=O)Nc1ccc(Cl)cc1` (stereo not given) the value was 6.09%; for `CC(C)CC(C)CC(C)CC(C)COC(=O)c1ccccc1C(=O)OCC(C)CC(C)CC(C)CC(C)C` (stereo not given), 4.57%.
In the case of `CC(=O)Nc1cccc(C)c1`, the “activity change, negative = inhibition” value is 0.344%.
For `CC1=C(C(=O)O)N2C(=O)[C@@H](NC(=O)[C@H](N)c3ccc(O)cc3)[C@H]2SC1` the value was 2.46% [at 35.3 µM]; for `CCOC(=O)[C@H](CCc1ccccc1)N[C@@H](C)C(=O)N1C(=O)N(C)C[C@H]1C(=O)O`, 14.7% [at 35.3 µM]; for `N[C@@H](CCC(=O)N[C@@H](CS)C(=O)NCC(=O)O)C(=O)O`, 7.2% [at 15.8 µM].
For `CC(=O)Nc1ccc(S(=O)(=O)Nc2ccc([N+](=O)[O-])cc2)cc1` the value was -1.75% [at 35.3 µM].
For `CC(=O)c1sc(C)nc1C` the value was -2.34%; for `COc1ccc(Br)c(C)c1`, 8.08%; for `O=C1O[C@@H]2[C@@H](O)[C@H](O)O[C@@H]2[C@H]1O`, 0.03%.
Turning to `N[C@@H](COP(=O)(O)O)C(=O)O`, the activity change, negative = inhibition was 2.29% [at 15.8 µM].
`Cc1ccccc1N=O`: the “activity change, negative = inhibition” value was -1.19%.
Then `Cc1[nH]cnc1-c1ccc(Cl)cc1`, with 5.47% [at 35.3 µM]; and `O=C(O)CCSSCCC(=O)O`, with 4.81%.
For `OCCC(F)(F)C(F)(F)C(F)(F)C(F)(F)C(F)(F)C(F)(F)C(F)(F)C(F)(F)F` the value was 0.0785%; for `C[Si](C)=O`, 1.17% [at 6.97 µM]; for `CC(CC=O)CCCC(C)(C)O` (stereo not given), -3.64%.
As to `CCCCOC(=O)c1ccccc1`, the “activity change, negative = inhibition” value was -5.79%.
For `O=C(O)Cc1cn(-c2ccccc2)nc1-c1ccc(Cl)cc1` the value was 6.33% [at 35.3 µM].
